Screening data (PubChem BioAssay)
Sampled rows, rich in hits. Any-hit rate of the full collection: about 14%.
Pf growth 96h = Primary qHTS for delayed death inhibitors of the malarial parasite plastid, 96 hour incubation; P. falciparum luciferase reporter growth, 96 h; Potency, µM (series often up to 28.7 µM), inactives show at the highest dose activity change, negative = inhibition, usual class: inhibitors; 320,000 compounds, 6.9% hits; further: potency means the concentration at half of the fitted maximal effect
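Parasite growth measured via integrated firefly luciferase reporter in P. falciparum. Infected erythrocytes at 2% hematocrit, 0.05% parasitemia final were treated 96 hours at 37 C under 5% CO2, and luminescence was read.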
HCMV inh = qHTS Assay for inhibitors of the human cytomegalovirus (HCMV). HFF cells, HCMV-luciferase reporter, 72 h; active compounds read low. activity change, negative = inhibition, % at 57.5 µM. 410,000 compounds, 4.5% hits. AID 1259415, 2018; in the data active means activity change below about -60%; inconclusive means no clear call, values can overlap the other calls; inactive means above about -39%
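Steps: HFFs plated, 16 h 37C; compounds added; HCMV-luciferase added to MOI 1 PFU/cell; 72 h 37C; OneGlo reagent, 5 min room temperature; luminescence read, normalized to controls.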
Pf growth 48h = Primary qHTS for delayed death inhibitors of the malarial parasite plastid, 48 hour incubation. P. falciparum luciferase growth in erythrocytes, 48 h. Potency, µM (titrated, usually from 28.7 µM), for inactives: top-dose activity change, negative = inhibition, usual class: inhibitors. 310,000 compounds, 5.9% hits; further: potency means the concentration at half of the fitted maximal effect
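Luciferase-expressing parasites in RBCs, 2% Hct / 0.1% parasitemia final; RPMI 1640 + 0.5% Albumax; 37 C, 5% CO2, one generation; luminescence read-out, lower signal = inhibition.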
MARV entry inh = qHTS for inhibitors of binding or entry into cells for Marburg Virus. Marburg virus pseudotyped entry inhibition, cell reporter. Potency, µM (doses to about 37.8 µM), for inactives: at the highest dose activity change, negative = inhibition, most hits filed as inhibitors. 300,000 compounds, 1.8% hits; calls by dose curve; tested in HEK293 cells; further: potency means the concentration at half of the fitted maximal effect
Lassa entry inh = qHTS for Inhibitors of binding or entry into cells for Lassa Virus; Lassa virus pseudotype entry inhibition, cell reporter; Potency, µM (top dose mostly 37.9 µM), without a hit: top-dose activity change, negative = inhibition, actives largely listed as inhibitors; 300,000 compounds, 1.2% hits; AID 540256, 2011; calls by dose curve; tested in HEK293 cells; further: potency means the concentration at half of the fitted maximal effect; nearly all actives have a fitted effect of over 50% in size
HCV inh = qHTS Assay for Inhibitors of Hepatitis C Virus (HCV). Huh7.5.1 HCVcc-Cre infection, luciferase reporter, 44 h. Potency, µM (top dose mostly 41.8 µM), without a hit: at the highest dose activity change, negative = inhibition, most hits filed as inhibitors. 340,000 compounds, 3.4% hits; further: potency means the concentration at half of the fitted maximal effect
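Infectious HCVcc-Cre (~0.5 moi) was added to cells just after compound, with cells seeded 4 h earlier at 1,000 per well. Luciferase activity after 44 h culture reported infection; substrate was incubated 15 min at room temperature before reading.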
Starred values were filed as active, the others as inactive; i = inactive; ? = inconclusive; nt = no result shown; + = active, no number; [ ] = remark or other dose. Unless noted, the call rests on the fitted dose curve; in most records, active means well fitted inhibition curve with a large enough effect; inconclusive means small, poorly fitted or top-dose-only effect, or another doubt; inactive means no such curve, though single readings can be large or run the other way. On the % scale 0 is the no-effect control and ±100 the full control effect.

SMILES | Pf growth 96h | HCMV inh | Pf growth 48h | MARV entry inh | Lassa entry inh | HCV inh
CN1CCN(NC(=O)c2ccc(F)cc2)CC1 | 97% | 59 | -5% | 7% | 0% | 34%
CC(NC(=O)C12CC3CC(C1)CC(n1cncn1)(C3)C2)C12CC3CC(CC(C3)C1)C2 (stereo not drawn) | 12µM* | -4 | 12µM* | -25% | -27% | -10%
CC1(C(=O)Nc2ccccc2)Cc2ccccc2C(=O)O1 (stereo not drawn) | 9.3µM* | -18 | 1% | 7%[46.1 µM] | -5%[46.1 µM] | -17%
CCN1CCN(c2cc(C)c3cc(NC(=O)CCC(=O)Nc4ccc(OC)cc4OC)ccc3n2)CC1 | ? | -29 | 13µM* | ? | 8% | ?
Cc1nn(-c2ccccc2)c(N2CCCC2)c1/C=N/O | nt | 17 | 0% | 6% | -1% | -15%
CN1C(C(=O)c2ccccc2)=C(OC(=O)c2ccc(Br)cc2)c2ccccc2S1(=O)=O | nt | -14 | nt | -9%[46.1 µM] | 14%[46.1 µM] | nt
COc1ccccc1CNC(=O)c1c(-c2ccccc2Cl)noc1C | 57% | -4 | 10µM* | nt | nt | -25%
CCC(=O)N1CCCN(S(=O)(=O)c2ccc(C)cc2)C1c1ccc(OC)cc1 (stereo not drawn) | 30% | 8 | 13µM* | -23%[46.1 µM] | 12%[46.1 µM] | 6%
Cc1nnc(SCC(=O)NC2CCCC2)n1-c1ccccc1 | -21% | 3 | 5% | nt | nt | 11%
Fc1cnc(N/N=C/c2ccc(-c3ccc(Br)cc3)o2)nc1N1CCOCC1 | 5.9µM* | 5 | ? | 0%[46.1 µM] | 5%[46.1 µM] | 16%
CC(=O)/C(=C/c1ccccc1)C(=O)Nc1ccccc1C | 1% | -96* | -32%[1.15 µM] | nt | nt | ?
CC1=Nc2ccccc2N=C(NC(=O)CSC(=S)N2CCN(C)CC2)C1c1ccccc1 (stereo not drawn) | ? | 99 | ? | ? | -14% | -9%
CN(C)CCNC(=O)c1sc2nc(-c3ccccc3)cc(C(F)(F)F)c2c1N | -26% | -9 | ? | 5µM* | ? | 10µM*
O=C(NCc1cc(C(F)(F)F)cc(C(F)(F)F)c1)C1CC(c2ccccc2C(F)(F)F)=NO1 (stereo not drawn) | ? | -6 | ? | nt | nt | ?
O=C(COC(=O)c1ccc(O)cc1)Nc1ccc2c(c1)OCO2 | nt | -12 | nt | ? | 0% | 5%
COc1cc2c(cc1OC)CN(C(=O)CN1CCN(S(=O)(=O)c3ccc(C)c(C)c3)CC1)CC2 | 13µM* | -17 | ? | nt | nt | ?
N=c1n(CCO)c2ccccc2n1Cc1ccccc1Cl | ? | -10 | -27% | ? | ? | 22µM*
COC(=O)c1c(-c2ccc(Cl)cc2)noc1N1CCN(c2ccc(OC)cc2)CC1 | nt | -4 | nt | nt | 5%[46.1 µM] | nt
CC1=NNC(=O)C1CCC(=O)N/N=C/c1ccccc1 (stereo not drawn) | 30% | -9 | 11% | -3% | ? | 3%
Cc1cc(C)n2nc(SCC(=O)c3cc(C)n(-c4cc(C)on4)c3C)nc2n1 | nt | ? | ? | -19% | -18% | 4.5µM*
O=C1c2ccccc2C(Nc2ccc3c(c2)OCCO3)N1c1ccc(Cl)cn1 (stereo not drawn) | 32% | -16 | nt | nt | nt | -23%
CCN1CCN(C(=O)c2cnn(-c3ccc(F)cc3F)c2C2CCN(C(=O)OC(C)(C)C)CC2)CC1 | nt | + | nt | nt | -23%[46.1 µM] | nt
c1coc(C2Nc3ccccc3-c3nc4ccccc4n32)c1 (stereo not drawn) | 23% | 36 | 72% | ? | ? | 13µM*
COc1ccc(/C(C)=N/NC(=O)CNC(=O)/C=C\c2ccccc2)c(OC)c1 | 32% | -86* | 9% | nt | nt | 18%
Cc1cccc(C)c1NC(=O)C(c1ccccc1OC(F)(F)F)N1CCN(C)CC1 (stereo not drawn) | nt | -62* | nt | nt | nt | nt
SMILES | Pf growth 96h | HCMV inh | Pf growth 48h | MARV entry inh | Lassa entry inh | HCV inh
Cc1nn(-c2ccccc2)c(N)c1N=O | 21% | 25 | 15% | nt | nt | -20%
Cc1ccc(C2=CC(c3ccc(C)cc3)n3ncnc3N2)cc1 (stereo not drawn) | nt | ? | nt | nt | nt | 17%
O=C1NC(=O)C(CCc2ccncc2)(CCc2ccncc2)C(=O)N1CCc1ccccc1 | 2.9µM* | 4 | ? | ? | ? | 4%
COC(=O)[C@@]1(Sc2ccc(C)cc2)CC(=O)N(c2ccccc2)[C@@H]1c1ccccc1 | nt | -11 | nt | nt | nt | nt
OCCN1CCN(CCOc2cccc(Cl)c2)CC1 | 1.7µM* | 9 | 22% | 8% | 26% | -12%
CCN(CC)c1ccc(NC(=O)c2cc(OC)cc(OC)c2)c(C)c1 | 1% | -85* | ? | ? | ? | ?
COc1ccc(C2=NN(C(=O)CCC(=O)O)C(c3ccccc3)C2)cc1 (stereo not drawn) | ? | 11 | 6% | nt | nt | 18%
Cc1ccc(SCC(=O)Nc2ccc3oc(-c4ccc(F)cc4)nc3c2)cc1 | nt | 68 | nt | ? | 23%[46.1 µM] | nt
COc1ccc(-n2nc(C(=O)NCC(=O)NCc3ccc(F)cc3)c3ccccc3c2=O)c(OC)c1 | 10µM* | -39 | 8% | -14% | -23% | 17%
CCN(CC)S(=O)(=O)c1ccc(NC(=O)c2cc3ccc4cccnc4c3[nH]2)cc1 | nt | ? | nt | nt | 10%[46.1 µM] | nt
Cn1c(=O)c2[nH]c(SCc3cccnc3)nc2n(C)c1=S | nt | -20 | nt | ? | 29%[46.1 µM] | 12%
CCOC(=O)Cc1csc(NC(=O)/C=C/c2ccccc2Cl)n1 | 82% | -12 | 6% | ? | ? | ?
COc1ccccc1NC(=O)C1=C(C)Nc2c(C(=O)Nc3ccc(F)cc3)cnn2C1c1cccc([N+](=O)[O-])c1 (stereo not drawn) | nt | -22 | nt | nt | -19%[46.1 µM] | nt
CCOc1ccc(CCNC(=O)Cn2ccc3cc(S(=O)(=O)N4CCCCCC4)ccc32)cc1 | nt | -14 | nt | nt | -15%[46.1 µM] | nt
CCN(CC)c1ccc(N)cc1 | ? | nt | 1.9µM* | nt | nt | ?
O=C(Cc1ccccc1)NN1C(=O)/C(=C/c2ccccc2C(=O)O)SC1=S | 12µM* | 1 | 37% | nt | nt | 2%
CC(C)[C@H](NC(=O)c1ccccc1)C(=O)OCC(=O)/C=C1/N(C)c2ccccc2C1(C)C | -27% | -68* | -16% | -41% | -21% | ?
O=C(c1ccccc1)c1cc(F)c(N2CCOCC2)cc1Cl | 9.3µM* | 21 | 9% | ? | -7% | -1%
Cc1ccc(S(=O)(=O)N2C[C@@H](C)[C@]3(C2)[C@H](O)[C@H](OC(=O)NCc2ccccc2F)C[C@H]2C(=O)N(c4ccccc4)C(=O)[C@H]23)cc1 | nt | -9 | nt | nt | nt | nt
